Results published in PubChem BioAssay (NCATS).
Results filed as inconclusive are left out. Calls of active or inactive are those of the source. Calls follow the shape of the full dose curve. Bridge positions count the residues as written; N and C are the ends. Square brackets hold non-standard residues; d marks the D form. Peptide text beside a SMILES is read from it. * marks the point of attachment. Octanoyl(6-Me) = CCC(C)CCCCC(=O)*; X1 = CCC(C)C(N)C1=NC(C(=O)*)CS1; dOrn = NCCC[C@@H](N)C(=O)O; Dab = NCC[CH](N)C(=O)O

Legend:
[1] = Primary qHTS for inhibitors of SARS-S pseudo-typed particle cell entry (AID 1479145); conditions: outcome: dose series up to 57.1 µM unless noted; also: nearly all actives have a fitted effect of over 45% in size; as to activity change, negative = inhibition: % is scaled to controls: 0 for no effect and ±100 for the full control effect
[2] = Primary qHTS for Huh7 cytotoxicity: counterscreen for inhibitors of MERS-S pseudotyped particle cell entry (AID 1479147); conditions: outcome: dose series up to 57.1 µM unless noted
[3] = Primary qHTS for inhibitors of MERS-S pseudo-typed particle cell entry (AID 1479149); conditions: outcome: dose series up to 57.1 µM unless noted; also: nearly all actives have a fitted effect of over 60% in size; as to activity change, negative = inhibition: % is scaled to controls: 0 for no effect and ±100 for the full control effect
[4] = Primary qHTS for Vero E6 cytotoxicity: counterscreen for inhibitors of SARS-S pseudo-typed particle cell entry (AID 1479150); conditions: outcome: dose series up to 57.1 µM unless noted
[5] = Cytotoxicity counterscreen for inhibitors of SARS-CoV-2 cell entry (AID 1645845); conditions: outcome: dose series up to 57.1 µM unless noted; also: nearly all actives have a fitted effect of over 50% in size
Outline: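 48 h compound treatment (after 1 h preincubation), HEK293-ACE2 cells, 37 C/5% CO2; ATP luminescence endpoint; normalized to cell wells and media blanks.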

[6] = Primary qHTS to identify inhibitors of SARS-CoV-2 cell entry (AID 1645846); conditions: SARS-CoV-2 pseudovirus cell entry assay, luminescence; activity change, negative = inhibition: at 57.1 µM (top of the series) unless noted; also: nearly all actives have a fitted effect of over 45% in size
Outline: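 Luminescence readout (Bright-Glo luciferase) 48 h after pseudoparticle addition. HEK293-ACE2 cells, 1500/well; compound pre-incubation 1 h; Normalized to spike PP and bald PP.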

COc1cccc(N2CCN(C3=Nc4c(F)cccc4[C@H](CC(=O)O)N3c3cc(C(F)(F)F)ccc3OC)CC2)c1
inactive: Potency [1] | Potency [2] | Potency [3] | Potency [4] | Potency [5] | Potency [6]

CN(C)C=Nc1c(I)cc(I)c(CCC(=O)O)c1I
-33.1%: activity change, negative = inhibition [6]
inactive: Potency [1] | Potency [2] | Potency [3] | Potency [4] | Potency [5]

CCC(C)CCCCC(=O)NC(CCN)C(=O)NC(C(=O)NC(CCN)C(=O)NC1CCNC(=O)C(C(C)O)NC(=O)C(CCN)NC(=O)C(CCN)NC(=O)C(CC(C)C)NC(=O)C(Cc2ccccc2)NC(=O)C(CCN)NC1=O)C(C)O (stereo not given) ({Octanoyl(6-Me)}-[Dab]T[Dab][Dab][Dab]FL[Dab][Dab]T; lactam 4-C; configuration not given here)
-13.5% [at 27.1 µM]: activity change, negative = inhibition [6]
inactive: Potency [1] | Potency [2] | Potency [3] | Potency [4] | Potency [5]

CC=CC1=C(C(=O)O)N2C(=O)[C@@H](NC(=O)[C@H](N)c3ccc(O)cc3)[C@H]2SC1
inactive: Potency [1] | Potency [2] | Potency [3] | Potency [4] | Potency [5] | Potency [6]

O=P(O)(O)C(O)(Cc1cnc2ccccn12)P(=O)(O)O
inactive: outcome [1] inactive [at 0.573 µM] | outcome [2] inactive [at 0.573 µM] | activity change, negative = inhibition [3] -0.315% [at 0.573 µM] | outcome [4] inactive [at 0.573 µM] | outcome [5] inactive [at 0.702 µM] | outcome [6] inactive [at 0.702 µM]

O[C@@H]1[C@@H](O)[C@@H](O)OC[C@@H]1O
-10.9% [at 171 µM]: activity change, negative = inhibition [6]
inactive: Potency [1] | Potency [2] | Potency [3] | Potency [4] | Potency [5]

Nc1nc(CC(=O)Nc2ccc(CCNC[C@H](O)c3ccccc3)cc2)cs1
-24.2%: activity change, negative = inhibition [6]
inactive: Potency [1] | Potency [2] | Potency [3] | Potency [4] | Potency [5]

CNC[C@@H]1CC[C@@H](N)[C@@H](O[C@H]2[C@H](O)[C@@H](O[C@H]3OC[C@](C)(O)[C@H](NC)[C@H]3O)[C@H](N)C[C@@H]2N)O1
inactive: Potency [1] | Potency [2] | Potency [3] | Potency [4] | Potency [5]
-15.6%: activity change, negative = inhibition [6]

C[C@]12C=CC(=O)C=C1CCC1C2[C@@H](O)C[C@@]2(C)C1CC[C@]2(O)C(=O)COC(=O)CCC(=O)O (stereo not given in full)
inactive: Potency [1] | Potency [2] | Potency [3] | Potency [4] | Potency [5]
-21.3%: activity change, negative = inhibition [6]

OCC1OC(c2ccc(Cl)c(Cc3ccc(OC4CCOC4)cc3)c2)C(O)C(O)C1O (stereo not given)
inactive: Potency [1] | Potency [2] | Potency [3] | Potency [4] | Potency [5]
-20.7%: activity change, negative = inhibition [6]

Cn1c(=O)cc(N2CCC[C@@H](N)C2)n(Cc2cc(F)ccc2C#N)c1=O
-23.7%: activity change, negative = inhibition [6]
inactive: Potency [1] | Potency [2] | Potency [3] | Potency [4] | Potency [5]

COc1cc(O)c(C(=O)Nc2nc(C(=O)NCCN(C(C)C)C(C)C)cs2)cc1OC
inactive: Potency [1] | Potency [2] | Potency [3] | Potency [4] | Potency [5]
-17.9%: activity change, negative = inhibition [6]

CCCCC[C@H](O)/C=C/[C@@H]1[C@@H](C/C=C/CCCC(=O)O)[C@@H](O)C[C@H]1O
inactive: Potency [1] | Potency [2] | Potency [3] | Potency [4] | Potency [5]
-6.41%: activity change, negative = inhibition [6]

CCC(C)C(N)C1=NC(C(=O)N[C@@H](CC(C)C)C(=O)N[C@H](CCC(=O)O)C(=O)N[C@H](C(=O)N[C@H]2CCCCNC(=O)[C@H](CC(N)=O)NC(=O)[C@@H](CC(=O)O)NC(=O)[C@H](Cc3cnc[nH]3)NC(=O)[C@@H](Cc3ccccc3)NC(=O)[C@H]([C@@H](C)CC)NC(=O)[C@@H](CCCN)NC2=O)[C@@H](C)CC)CS1 (stereo not given in full) (X1-L[dE]IK[dOrn]I[dF]H[dD]N; lactam 4-C)
-8.8% [at 27.1 µM]: activity change, negative = inhibition [6]
inactive: Potency [1] | Potency [2] | Potency [3] | Potency [4] | Potency [5]

COc1cc2c(cc1OC)[C@@H](Cc1cc(OC)c(OC)c(OC)c1)[N+](C)(CCCOC(=O)CC/C=C/CCC(=O)OCCC[N+]1(C)CCc3cc(OC)c(OC)cc3[C@H]1Cc1cc(OC)c(OC)c(OC)c1)CC2 (stereo not given in full)
-24%: activity change, negative = inhibition [6]
inactive: Potency [1] | Potency [2] | Potency [3] | Potency [4] | Potency [5]

C#C[C@]1(O)CC[C@H]2[C@@H]3CCC4=C/C(=N/O)CC[C@@H]4[C@H]3CC[C@@]21CC
-1.12%: activity change, negative = inhibition [6]
inactive: Potency [1] | Potency [2] | Potency [3] | Potency [4] | Potency [5]

CC1(C)C2CC[C@]3(C)C(C(=O)C=C4[C@@H]5C[C@@](C)(C(=O)O)CC[C@]5(C)CC[C@]43C)[C@@]2(C)CC[C@@H]1O (stereo not given in full)
-28.8%: activity change, negative = inhibition [6]
inactive: Potency [1] | Potency [2] | Potency [3] | Potency [4] | Potency [5]

CC1(C)S[C@@H]2[C@H](NC(=O)C(C(=O)Oc3ccc4c(c3)CCC4)c3ccccc3)C(=O)N2[C@H]1C(=O)O (stereo not given in full)
inactive: Potency [1] | Potency [2] | Potency [3] | Potency [4] | Potency [5] | Potency [6]

C/C=C/C=C/C(=O)O
inactive: Potency [1] | Potency [2] | Potency [3] | Potency [4] | Potency [5] | Potency [6]

CC(=O)OCC(=O)[C@@]1(O)[C@H](C)C[C@H]2[C@@H]3C[C@H](F)C4=CC(=O)C=C[C@]4(C)[C@H]3[C@@H](O)C[C@@]21C
-11.4%: activity change, negative = inhibition [6]
inactive: Potency [1] | Potency [2] | Potency [3] | Potency [4] | Potency [5]
